Source: PubChem BioAssay (Tox21)
Several values for one entry are separate records, joined by “and”; a condition that tells them apart may be missing. Equal values may be shown once. Records with an inconclusive call do not appear. Where a call stands in place of a potency, no number is given. More than one record can exist for a structure, and the calls need not agree. Activity calls are given as the source filed them. Unless noted, calls follow the shape of the dose curve; as a rule, active = well fitted curve in the direction sought with a large enough effect in the repeat runs; inconclusive = weak or mixed curves; inactive = no such curve, though single readings can be large; an effect the other way counts as inactive or inconclusive.

Columns and labels:
[1] = molecular target: Aryl hydrocarbon receptor (Homo sapiens) (UniProt P35869); assay: qHTS assay to identify small molecule that activate the aryl hydrocarbon receptor (AhR) signaling pathway (AID 743085); also: nearly all actives have a fitted effect of over 15% in size; also: potency is read from the fitted curve at half-maximal effect;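 as to activation: HG2L7.5c1 human HepG2 liver cells with stably integrated DRE-driven firefly reporter; series mostly up to about 70 µM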
How it was run: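 24 h compound exposure, 37C, HepG2-derived HG2L7.5c1 cells with DRE-responsive luciferase. Readouts: fluorescence viability, then luminescence at room temperature after 30 min.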

[2] = qHTS assay to identify small molecule that activate the aryl hydrocarbon receptor (AhR) signaling pathway - cell viability counter screen (AID 743086); also: nearly all actives have a fitted effect of over 45% in size; also: potency is read from the fitted curve at half-maximal effect
How it was run: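 HepG2-AhR-luc (HG2L7.5c1) cells, 4000/well, were preincubated 5 h at 37C, exposed to compound in qHTS format for 24 hr at 37C, then given CellTiter-Fluor for 30 min; viability was read as fluorescence in the reporter wells.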

[3] = molecular target: Peroxisome proliferator-activated receptor gamma (Homo sapiens) (UniProt P37231); assay: qHTS assay to identify small molecule agonists of the peroxisome proliferator-activated receptor gamma (PPARg) signaling pathway (AID 743094; active = well fitted activation curve with a large enough effect in the signal ratio in the repeat runs, not every such curve was filed as active; the % refers to the signal ratio)
How it was run: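 Cell-based bla reporter, HEK293H background, PPARg-driven UAS. Pre-incubation 5 h, 37C, 5% CO2. Compound 17 h, 37C. Substrate 1 h RT; fluorescence.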

[4] = molecular target: Peroxisome proliferator-activated receptor gamma (Homo sapiens) (UniProt P37231); assay: qHTS assay to identify small molecule antagonists of the peroxisome proliferator-activated receptor gamma (PPARg) signaling pathway (AID 743191; calls by dose curve; also: series mostly up to about 63 µM; nearly all actives have a fitted effect of over 30% in size)
How it was run: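 GeneBLAzer PPARg UAS-bla HEK293H cells carrying a UAS-driven beta-lactamase reporter were plated at 3000 cells/well, preincubated 5 h at 37C, then given compound for 17 h at 37C; LiveBLAzer B/G FRET substrate was read after 1 h at room temperature.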

[5] = qHTS assay to identify small molecule antagonists of the peroxisome proliferator-activated receptor gamma (PPARg) signaling pathway - cell viability counter screen (AID 743194); also: nearly all actives have a fitted effect of over 55% in size; also: potency is read from the fitted curve at half-maximal effect
How it was run: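 PPARg-UAS-bla HEK293H cells were plated, rested 5 h at 37 C, then treated with compounds plus rosiglitazone (50 nM final) for 17 h at 37 C; viability was then read by CellTiter-Glo luminescence after 30 min at room temperature.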

[6] = qHTS assay for small molecule agonists of the antioxidant response element (ARE) signaling pathway (AID 743202; active = well fitted activation curve with a large enough effect in the signal ratio in the repeat runs, not every such curve was filed as active; the % refers to the signal ratio; also: potency is read from the fitted curve at half-maximal effect)
How it was run: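 Following a 16 h, 37 C exposure of reporter HepG2 cells (ARE-driven beta-lactamase, 2,000 cells/well) to compounds, FRET substrate was applied for 2 h at room temperature and fluorescence intensity recorded.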

[7] = qHTS assay for small molecule agonists of the antioxidant response element (ARE) signaling pathway - cell viability counter screen (AID 743203; calls by dose curve; also: nearly all actives have a fitted effect of over 55% in size; also: potency is read from the fitted curve at half-maximal effect)
How it was run: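 Measured in the same wells as the beta-lactamase ARE reporter, this read-out is CellTiter-Glo luminescence from HepG2 ARE-bla cells given compounds for 16 hrs.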

[8] = qHTS assay for small molecule activators of the heat shock response signaling pathway (AID 743210; active = well fitted activation curve with a large enough effect in the signal ratio in the repeat runs, with a control signal flat, not every such curve was filed as active; the % refers to the signal ratio; also: potency is read from the fitted curve at half-maximal effect; as to activation: series mostly up to about 63 µM)
How it was run: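 Heat shock element–beta-lactamase HeLa reporter cells; qHTS with compounds for 5 h at 37 C; detection by FRET substrate fluorescence after 2.5 h at RT.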

[9] = qHTS assay to identify small molecule agonists of the peroxisome proliferator-activated receptor delta (PPARd) signaling pathway - cell viability counter screen (AID 743211); also: nearly all actives have a fitted effect of over 55% in size; also: potency is read from the fitted curve at half-maximal effect
How it was run: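 Luminescent ATP viability assay (CellTiter-Glo, 30 min RT) in UAS-bla HEK293H cells carrying the PPAR delta reporter construct, 3000 cells/well, after a 17 h compound treatment at 37 C.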

[10] = qHTS assay for small molecule activators of the heat shock response signaling pathway - cell viability counter screen (AID 743209); also: nearly all actives have a fitted effect of over 50% in size; also: potency is read from the fitted curve at half-maximal effect
How it was run: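 Same-well multiplex: after 2.5 h room-temperature incubation with LiveBLAzer B/G substrate and fluorescence reading, CellTiter-Glo reagent was added to HSE-bla HeLa cells that had received compound for 5 h at 37 C; luminescence read after 30 min.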

Chain of Aryl hydrocarbon receptor (Homo sapiens) (P35869 whole entry, looked up): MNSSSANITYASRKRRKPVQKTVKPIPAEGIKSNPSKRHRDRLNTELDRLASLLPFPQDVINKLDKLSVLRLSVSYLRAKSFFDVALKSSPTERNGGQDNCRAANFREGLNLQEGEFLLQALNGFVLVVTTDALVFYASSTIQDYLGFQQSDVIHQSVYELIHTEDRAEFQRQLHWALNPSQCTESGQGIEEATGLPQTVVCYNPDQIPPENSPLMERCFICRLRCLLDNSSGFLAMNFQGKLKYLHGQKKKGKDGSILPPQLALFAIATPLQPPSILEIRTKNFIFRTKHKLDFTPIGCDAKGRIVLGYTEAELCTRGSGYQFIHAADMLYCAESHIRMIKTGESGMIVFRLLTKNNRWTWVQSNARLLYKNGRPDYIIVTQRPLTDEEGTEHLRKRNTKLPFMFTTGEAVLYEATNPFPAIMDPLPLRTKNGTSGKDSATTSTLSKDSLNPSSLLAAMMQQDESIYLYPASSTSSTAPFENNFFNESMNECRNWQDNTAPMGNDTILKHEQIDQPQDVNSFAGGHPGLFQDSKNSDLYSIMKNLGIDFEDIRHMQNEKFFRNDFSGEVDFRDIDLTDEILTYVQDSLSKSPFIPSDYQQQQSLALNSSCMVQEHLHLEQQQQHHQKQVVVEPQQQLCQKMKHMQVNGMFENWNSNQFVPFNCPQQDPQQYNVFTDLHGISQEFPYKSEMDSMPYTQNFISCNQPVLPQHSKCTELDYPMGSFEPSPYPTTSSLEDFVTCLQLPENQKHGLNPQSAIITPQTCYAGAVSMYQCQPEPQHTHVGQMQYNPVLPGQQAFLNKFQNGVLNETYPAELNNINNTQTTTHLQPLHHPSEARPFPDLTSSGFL
Chain of Peroxisome proliferator-activated receptor gamma (Homo sapiens) (P37231 whole entry, looked up): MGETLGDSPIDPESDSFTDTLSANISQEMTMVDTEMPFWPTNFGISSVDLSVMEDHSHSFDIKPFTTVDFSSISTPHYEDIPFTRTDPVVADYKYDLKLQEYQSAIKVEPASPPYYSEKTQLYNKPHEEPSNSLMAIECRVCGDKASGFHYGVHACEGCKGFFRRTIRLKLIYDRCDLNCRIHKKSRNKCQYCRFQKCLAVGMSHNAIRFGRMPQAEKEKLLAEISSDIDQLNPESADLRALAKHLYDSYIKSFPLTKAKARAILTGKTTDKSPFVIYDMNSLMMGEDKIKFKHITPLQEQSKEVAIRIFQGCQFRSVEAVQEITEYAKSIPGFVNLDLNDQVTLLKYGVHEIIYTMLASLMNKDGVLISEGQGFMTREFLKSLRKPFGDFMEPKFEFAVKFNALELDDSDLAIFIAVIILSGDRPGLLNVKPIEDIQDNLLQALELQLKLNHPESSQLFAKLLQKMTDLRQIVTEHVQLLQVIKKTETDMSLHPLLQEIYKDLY

Structure (SMILES)	Potency [1]	Potency [2]	outcome [3]	Potency [4]	Potency [5]	Potency [6]	Potency [7]	Potency [8]	Potency [9]	Potency [10]
O=C(O)CCC(=O)c1ccc(-c2ccccc2)cc1	inactive	inactive	inactive	inactive	inactive	inactive	inactive	inactive	inactive	–
CC(C)(C)C(O)/C=C/c1ccc2c(c1)OCO2 (centres undefined)	11.9 µM (active)	inactive	inactive	inactive	inactive	–	inactive	inactive	–	inactive
CNc1c2c(nn1C)CCCC2	inactive	inactive	inactive	inactive	inactive	inactive	–	inactive	inactive	inactive
Nc1ccc(NC(=O)c2ccc(N)cc2)cc1	inactive	inactive	inactive	inactive	inactive	inactive	inactive	inactive	inactive	–
O=C(O)CCC(=O)OC[C@@H](NC(=O)C(Cl)Cl)[C@H](O)c1ccc([N+](=O)[O-])cc1	inactive	inactive	inactive	–	inactive	inactive	inactive	–	–	–
O=CNNC=O	inactive	inactive	inactive	–	inactive	inactive	inactive	–	–	–
CC(=O)OCC1=C(C(=O)O)N2C(=O)[C@@H](NC(=O)CSc3ccncc3)[C@H]2SC1	inactive	inactive	inactive	inactive	inactive	–	inactive	inactive	–	inactive
COc1ccc2nc(S(=O)Cc3ncc(C)c(OC)c3C)[nH]c2c1 (centres undefined)	48 µM (active)	inactive	inactive	inactive	inactive	17 µM (active) and 16.8 µM (active)	inactive	30.5 µM (active) and inactive	inactive	–
O=P(O)(O)Oc1ccccc1	inactive	inactive	inactive	inactive	inactive	–	inactive	inactive	inactive	inactive
Cc1c(C2(c3cc(Br)c(O)c(Br)c3C)OS(=O)(=O)c3ccccc32)cc(Br)c(O)c1Br	inactive	10.5 µM (active)	inactive	inactive	inactive	–	–	inactive	–	inactive
Cc1ccc(N(CC2=NCCN2)c2cccc(O)c2)cc1	inactive	inactive	inactive	inactive	inactive	–	inactive	inactive	–	inactive
CCN(CC)c1ccc(C(=C2C=CC(=[N+](CC)CC)C=C2)c2ccc(S(=O)(=O)O)cc2S(=O)(=O)[O-])cc1	inactive	19.3 µM (active)	inactive	inactive	–	inactive	–	inactive	–	–
CN=C(N)NC(=O)Nc1c(C)cccc1C	inactive	inactive	inactive	inactive	inactive	inactive	inactive	inactive	inactive	–
CN1C(CSCC(F)(F)F)Nc2cc(Cl)c(S(N)(=O)=O)cc2S1(=O)=O (centres undefined)	inactive	inactive	inactive	inactive	inactive	–	inactive	inactive	inactive	inactive
CNCc1ccc(NC(=O)c2c[nH]c3c2C(=O)CCC3)cc1	1.54 µM (active)	inactive	inactive	inactive	inactive	–	inactive	inactive	inactive	–
CNC1CCCN(c2c(F)cc3c(=O)c(C(=O)O)cn(C4CC4)c3c2OC)C1 (centres undefined)	inactive	inactive	inactive	inactive	inactive	inactive	inactive	inactive	inactive	–
COc1ccc(C2C(=O)c3ccccc3C2=O)cc1	inactive	inactive	inactive	inactive	–	inactive	–	inactive	inactive	inactive
C/C(C=O)=C\c1ccccc1	inactive	inactive	inactive	inactive	inactive	–	inactive	inactive	inactive	inactive
CC1=CC[C@@]23C[C@@H]1C(C)(C)[C@@H]2CC[C@H]3C	inactive	inactive	inactive	inactive	–	inactive	inactive	inactive	inactive	inactive
CC(C)COC(=O)COc1cc(Cl)c(Cl)cc1Cl	inactive	inactive	inactive	inactive	inactive	–	inactive	inactive	–	inactive
O=C(O)CO	inactive	inactive	inactive	inactive	inactive	–	inactive	inactive	inactive	–

Structure (SMILES)	Potency [1]	Potency [2]	outcome [3]	Potency [4]	Potency [5]	Potency [6]	Potency [7]	Potency [8]	Potency [9]	Potency [10]
O=C(C(=O)c1ccco1)c1ccco1	inactive	inactive	inactive	inactive	–	–	inactive	inactive	inactive	inactive
O=C1OC[C@H](Cc2cccc(O)c2)[C@H]1Cc1cccc(O)c1	inactive	inactive	inactive	inactive	–	inactive	inactive	inactive	inactive	inactive
CC(C)(C)CCCCCCOC(=O)c1ccccc1C(=O)OCCCCCCC(C)(C)C	inactive	inactive	inactive	inactive	inactive	–	inactive	inactive	inactive	inactive
C=Cc1ccc(OC(C)=O)cc1	inactive	inactive	inactive	inactive	inactive	–	inactive	inactive	inactive	inactive
O=NN(CCCl)C(=O)NCCCl	inactive	inactive	inactive	inactive	–	–	inactive	inactive	inactive	inactive
CC(=O)NCCO	inactive	inactive	inactive	inactive	inactive	–	inactive	inactive	inactive	inactive
CCCCCCCCCCCSCC(=O)O	inactive	inactive	–	–	inactive	–	inactive	–	–	49 µM (active)
CC(=O)OCC(C)C	inactive	–	inactive	inactive	inactive	inactive	inactive	inactive	inactive	–
CC(C)N(C)C	inactive	–	inactive	inactive	inactive	inactive	inactive	inactive	inactive	–
CC(C)Cc1ccc(CC(=O)O)cc1	inactive	inactive	–	–	inactive	inactive	inactive	–	inactive	–
Nc1ccn([C@H]2CS[C@@H](CO)O2)c(=O)n1	inactive	inactive	–	–	–	–	inactive	inactive	inactive	inactive
COC(OC)OC	inactive	inactive	–	–	inactive	inactive	inactive	inactive	inactive	inactive
CCCCC(CC)COS(=O)(=O)O (centres undefined)	inactive	inactive	–	–	inactive	–	inactive	inactive	–	inactive
CCCCCCC(CO)CCCC (centres undefined)	inactive	inactive	inactive	–	–	inactive	–	inactive	–	inactive
O=C(O)CNC(=O)c1ccccc1I	inactive	–	inactive	inactive	inactive	inactive	inactive	inactive	–	inactive
Cc1ccc(N(CCO)CCO)cc1	inactive	–	inactive	inactive	inactive	–	inactive	inactive	–	inactive
Nc1c(Cl)cc(Cl)cc1[N+](=O)[O-]	inactive	inactive	–	–	inactive	–	inactive	–	inactive	inactive
CCC(C)(C)C(=O)O	inactive	–	inactive	inactive	inactive	inactive	inactive	inactive	inactive	inactive
Cc1ccc2c(c1[N+](=O)[O-])C(=O)c1ccccc1C2=O	30 µM (active)	inactive	–	–	inactive	6.73 µM (active)	–	inactive	inactive	inactive
O[C@@H](CNC[C@H](O)[C@H]1CCc2cc(F)ccc2O1)[C@@H]1CCc2cc(F)ccc2O1	inactive	26.6 µM (active)	–	–	29.8 µM (active)	–	21.1 µM (active)	inactive	23.7 µM (active)	inactive
CCCCCCCCCCCC(=O)OCC(O)CO (centres undefined)	inactive	inactive	–	–	inactive	inactive	inactive	–	–	–

Structure (SMILES)	Potency [1]	Potency [2]	outcome [3]	Potency [4]	Potency [5]	Potency [6]	Potency [7]	Potency [8]	Potency [9]	Potency [10]
CC1CCC(C(C)CS)CC1S (centres undefined)	inactive	inactive	inactive	–	–	–	15.4 µM (active)	–	inactive	38.9 µM (active)
O=C(CCS)OCC(COC(=O)CCS)(COC(=O)CCS)COC(=O)CCS	inactive	inactive	inactive	–	–	–	–	–	inactive	–
CCN(Cc1cccc(S(=O)(=O)O)c1)c1ccc(C(=C2C=CC(=[N+](CC)Cc3cccc(S(=O)(=O)O)c3)C=C2)c2ccc(O)cc2S(=O)(=O)[O-])cc1	inactive	–	inactive	inactive	inactive	inactive	–	inactive	–	–
O=C(O)c1cccc(C[C@@H]2COc3ccc(OCc4nc5cc(F)ccc5s4)cc3[C@@H]2O)c1	inactive	inactive	–	–	–	–	–	inactive	–	–
CC(C)C(=O)OCCOc1ccccc1	inactive	–	inactive	inactive	inactive	inactive	inactive	inactive	–	–
CC(=O)NNC(C)=O	inactive	inactive	–	–	inactive	inactive	inactive	–	inactive	inactive
Nc1nc2ccc(OC(F)(F)F)cc2s1	10.6 µM (active)	–	inactive	inactive	inactive	inactive	inactive	inactive	–	inactive
CCCCCC	inactive	inactive	–	–	inactive	inactive	inactive	inactive	inactive	–
CCCCCc1ccco1	inactive	inactive	–	–	inactive	–	–	–	–	–
CCOC(=O)C(C)O (centres undefined)	inactive	inactive	–	–	inactive	inactive	inactive	inactive	inactive	–
CCN(CC)CCNC(=O)c1cc(Cl)c(N)cc1OC	inactive	inactive	–	–	inactive	inactive	inactive	inactive	inactive	inactive
CC(C(=O)O)c1ccc(C(=O)c2cccs2)cc1 (centres undefined)	inactive	inactive	–	–	inactive	inactive	inactive	inactive	inactive	inactive
CCN(CC)C(=O)/C(C#N)=C/c1cc(O)c(O)c([N+](=O)[O-])c1	inactive	inactive	–	inactive	inactive	–	inactive	–	inactive	inactive
C[C@H](CS)C(=O)N1CCC[C@H]1C(=O)O	inactive	inactive	–	–	inactive	inactive	inactive	inactive	inactive	–
CCC(CO)(CO)CO	inactive	–	inactive	inactive	inactive	inactive	inactive	inactive	inactive	inactive
FC(F)(F)C(F)(F)C(F)(F)C(F)(F)CCI	inactive	–	inactive	inactive	inactive	inactive	inactive	–	–	inactive
CCCc1nc2c(C)cc(-c3nc4ccccc4n3C)cc2n1Cc1ccc(-c2ccccc2C(=O)O)cc1	inactive	inactive	–	–	inactive	26.6 µM (active)	inactive	inactive	inactive	inactive
O=C(NS(=O)(=O)/C=C/c1ccccc1)c1ccc(F)cc1Cl	inactive	inactive	–	–	inactive	–	inactive	inactive	inactive	inactive
O=S(=O)(Cl)c1c(Cl)cccc1Cl	inactive	–	inactive	inactive	inactive	inactive	inactive	inactive	inactive	inactive
C[C@@H]1C[C@H]2[C@@H]3CCC4=CC(=O)C=C[C@]4(C)[C@@]3(F)[C@@H](O)C[C@]2(C)[C@@]1(O)C(=O)COP(=O)(O)O	inactive	–	inactive	inactive	inactive	inactive	inactive	inactive	inactive	inactive
CC(=O)OC(C)C[N+](C)(C)C (centres undefined)	inactive	inactive	–	–	inactive	inactive	inactive	inactive	inactive	–
